Compounds without any hit were thinned out: in the full panel of roughly 83,000, 20% have a hit.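 48-hour exposure, single concentration, 96-well plates; percent growth endpoint where 0 means no net growth. Active: below 10.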 Calls of active or inactive are those of the source.
Each compound was assayed on MOLT-4 leukemia (assay: NCI-60 one-dose screen, 48 h (100 = growth as untreated, 0 = no growth, -100 = all killed)). Settings: 10 µM unless noted.
Description: Growth inhibition of the MOLT-4 human tumor cell line is measured as a screen for anti-cancer activity. Cells are grown in 96 well plates and exposed to the test compound for 48 hours. Compounds are tested at a single concentration, which is 10^-5 M for most compounds. The reported endpoint is percent growth (GI% or GIPRCNT), where numbers from 0 - 100% represent growth inhibition, and numbers from -100% - 0 represent cell death. For example, a value of 40 represents 60% growth inhibition. A value of 0 means no net growth occurred over the course of the experiment. A value of -40 indicates 40% of cells at the beginning of the experiment died by the end of the experiment. A value of -100 means all cells are dead at the end of the experiment.
NCI-60 Human Tumor Cell Lines Screen was performed using the standard one-dose NCI protocol, which is described in more detail at https://dtp.cancer.gov/discovery_development/nci-60/default.htm.
Compounds with GIPRCNT values below 10 were considered active. Activity score was based on GIPRCNT using the following formula: […]
Score is 0 for GIPRCNT values of 100 or above, 50 for GIPRCNT values of 0, and 100 for GIPRCNT values of -100.

Structure (SMILES) | growth
Cc1ccc2c(n1)C(=O)C(Cl)=C(Nc1cccc(C(C)C)c1)C2=O | 35.4% (inactive)
c1ccc(CNc2ncnc3ccc(-c4cnc5[nH]ncc5c4)cc23)cc1 | 34.6% (inactive)
CS(=O)(=O)Nc1ccc(-c2nn(-c3ccc(S(C)(=O)=O)cc3)cc2/C=C/C(=O)c2ccc(NC(=O)CO[N+](=O)[O-])cc2)cc1 | 107% (inactive)
N=C1CC(=O)NN1C(=O)CSc1nc2sc3c(c2c(=O)n1-c1ccc(Cl)cc1)CCCC3 | 103% (inactive)
COc1ccc(COc2ccc(/C=C3/C(=O)Nc4cc(Cl)ccc43)cc2)cc1 | 108% (inactive)
COC(=O)C1CN(S(=O)(=O)/N=C2\NC(=O)NC2=C(Cl)Cl)C1 | 104% (inactive)
CCCC(=O)NC(c1ccc(N(CC)CC)cc1)c1cc(C)c2cccnc2c1O (stereo not given) | 8.44% (active)
C#Cc1nc(C2=C(C)/C(=N/OCc3ccccc3)CC2)cs1 | 60.7% (inactive)
OC1CCN(CCCOc2c3ccccc3nc3c2oc2ccccc23)CC1 | 3.82% (active)
Cc1cc(C(=O)Nc2sc3c(c2C(N)=O)CCC(=O)C3)ccc1OCCN1CCCCC1 | 51.9% (inactive)
COc1ccc(-c2nc3ccc(-c4nnc(SCC(=O)Nc5ccc(C(=O)/C=C/c6ccc(Cl)cc6)cc5)o4)cc3[nH]2)cc1OC | 75.8% (inactive)
N#Cc1c(-c2ccc(Cl)cc2)nc2c(-c3ccccc3)c(Nc3ccccc3)nn2c1N | 61% (inactive)
COc1cc(-c2ccc3ncnc(NC(C)c4ccccc4)c3c2)cnc1OC (stereo not given) | 45.1% (inactive)
CN(C)c1ccc(/C=c2\sc3nc4ccccc4n3c2=O)cc1 | 103% (inactive)
Cc1nc(-c2cc3ccccc3oc2=O)ccc1C(=O)/C=C/c1ccccn1 | 27.1% (inactive)
COc1cccc(N2CCN(c3ncnc4c3[nH]c3ccc(F)cc34)C[C@@H]2C)c1 | -42% (active)
COc1cc2cc(Oc3ccc(NC(=O)c4cccc(C(F)(F)F)c4)cc3)c(C)nc2cc1OCCN1CCCCC1 | 1.53% (active)
O=c1/c(=C\c2ccc(-c3ccccc3)o2)sc2nc(-c3ccccc3)nn12 | 108% (inactive)
Cc1cccc2sc(/N=C(\N)C(Br)Br)nc12 | 2.63% (active)
Cc1sc2c(c1C)c(=O)nc1c(-c3nc(-c4ccc(F)cc4)no3)n[nH]n12 | 104% (inactive)

Structure (SMILES) | growth
C/C(=N\NC(N)=O)c1c(O)sc(=O)[nH]c1=O | 109% (inactive)
CCOC(=O)c1sc(N)c(C(=O)OCC)c1C | 26.5% (inactive)
NS(=O)(=O)c1cccc(Nc2nc(SCC(=O)c3ccc([N+](=O)[O-])cc3)nc3ccccc23)c1 | -6.08% (active)
O=C(c1ccc(Cl)cc1)C1[C@H](c2ccc(Cl)cc2)[C@@H](c2ccccc2)NC12C(=O)Nc1ccc(Br)cc12 (stereo not given in full) | 6.17% (active)
O=[N+]([O-])c1ccc(O)c2ncccc12 | 19.9% (inactive)
CO/N=C1\CCc2c(sc(NC(=O)c3cccc(C(F)(F)F)c3)c2C(N)=O)C1 | 84.1% (inactive)
O=C(N/N=C/c1cccs1)c1[nH]c2ccc(Br)cc2c1-c1ccccc1 | 11.5% (inactive)
CCOC(=O)c1sc(NCC(=O)Nc2cccc([N+](=O)[O-])c2)c(C(=O)OCC)c1C | 6.63% (active)
O=C1c2c(c3c4cc(Br)ccc4[nH]c3c3ccc4ccccc4c23)C(=O)N1CCO | 70.5% (inactive)
OC1CCN(CCCOc2c3ccc(Cl)cc3nc3c2oc2ccccc23)CC1 | -21.5% (active)
Clc1ccc2c(NCCCN3CCOCC3)c3oc4ccc(Cl)cc4c3nc2c1 | 15.4% (inactive)
COc1ccc(C(=O)/C=C/c2ccc(OCc3ccc(C)cc3)c(OC)c2)cc1OC | 29.4% (inactive)
N[C@@H](Cc1cn(-c2ccnc3ccccc23)nn1)C(=O)O | 107% (inactive)
CN1CCc2c(sc3ncnc(N/N=C/c4ccc(Cl)c(Cl)c4)c23)C1 | 26.6% (inactive)
CC(C)NC(=O)c1cc(-c2ccc(NC(=O)Nc3ccc(N4CCOCC4)c(C(F)(F)F)c3)cc2)nc2cccnc12 | 18.7% (inactive)
COc1cc(/C=C/C(=O)c2ccc(F)cc2)ccc1Oc1nc(NCCO)nc(N2CCOCC2)n1 | 6.59% (active)
C#C[C@]1(O)CC[C@H]2[C@@H]3CC=C4c5sc(-c6ccc(F)cn6)nc5CC[C@]4(C)[C@H]3CC[C@@]21C | -7.92% (active)
Nc1cc(-c2c[nH]c3ccccc23)nc2cc(-c3c[nH]c4ccccc34)nn12 | 34% (inactive)
Fc1ccc(-c2cc3nc(C(Cl)Cl)nc(-c4ccc(Cl)cc4)n3n2)cc1 | 19.3% (inactive)
COc1cccc(-c2nn(-c3ccccc3)cc2-c2ccnc(N3CCN(C(=O)Nc4ccc(F)cc4)CC3)c2)c1 | 19.3% (inactive)
